Source: publication PMC11062922 (Nature Chemical Biology, 2023)
Where two headings read alike, the source gives them in different places.

Columns and labels:
ABL1 = test system: ABL1; set-up: species or system human, MV4-11 + K-562 + COLO205 + SK-N-BE2 + OVCAR-8; conditions: read-out: apparent Kd, compound concentrations: 100 nM and 1000 nM (sheet 'Samples'), n = 1
ABL2 = test system: ABL2; set-up: species or system human, MV4-11 + K-562 + COLO205 + SK-N-BE2 + OVCAR-8; conditions: read-out: apparent Kd, n = 1
BCR = test system: BCR; set-up: species or system human, MV4-11 + K-562 + COLO205 + SK-N-BE2 + OVCAR-8; conditions: read-out: apparent Kd, compound concentrations: 100 nM and 1000 nM (sheet 'Samples'), n = 1
FYN = test system: FYN; set-up: species or system human, MV4-11 + K-562 + COLO205 + SK-N-BE2 + OVCAR-8; conditions: read-out: apparent Kd, compound concentrations: 100 nM and 1000 nM (sheet 'Samples'), n = 1
GAK = test system: GAK; set-up: species or system human, MV4-11 + K-562 + COLO205 + SK-N-BE2 + OVCAR-8; conditions: read-out: apparent Kd, n = 1
HCK = test system: HCK; set-up: species or system human, MV4-11 + K-562 + COLO205 + SK-N-BE2 + OVCAR-8; conditions: read-out: apparent Kd, compound concentrations: 100 nM and 1000 nM (sheet 'Samples'), n = 1
LCK = test system: LCK; set-up: species or system human, MV4-11 + K-562 + COLO205 + SK-N-BE2 + OVCAR-8; conditions: read-out: apparent Kd, compound concentrations: 100 nM and 1000 nM (sheet 'Samples'), n = 1
RET = test system: RET; set-up: species or system human, MV4-11 + K-562 + COLO205 + SK-N-BE2 + OVCAR-8; conditions: read-out: apparent Kd, compound concentrations: 100 nM and 1000 nM (sheet 'Samples'), n = 1
RIPK2 = test system: RIPK2; set-up: species or system human, MV4-11 + K-562 + COLO205 + SK-N-BE2 + OVCAR-8; conditions: read-out: apparent Kd, n = 1
RIPK3 = test system: RIPK3; set-up: species or system human, MV4-11 + K-562 + COLO205 + SK-N-BE2 + OVCAR-8; conditions: read-out: apparent Kd, compound concentrations: 100 nM and 1000 nM (sheet 'Samples'), n = 1
TNK1 = test system: TNK1; set-up: species or system human, MV4-11 + K-562 + COLO205 + SK-N-BE2 + OVCAR-8; conditions: read-out: apparent Kd, n = 1
YES1 = test system: YES1; set-up: species or system human, MV4-11 + K-562 + COLO205 + SK-N-BE2 + OVCAR-8; conditions: read-out: apparent Kd, compound concentrations: 100 nM and 1000 nM (sheet 'Samples'), n = 1
Q6ZSR9 = Q6ZSR9 (human, UniProt Q6ZSR9); set-up: species or system MV4-11 + K-562 + COLO205 + SK-N-BE2 + OVCAR-8; conditions: read-out: apparent Kd; compound concentrations:100 nM and 1000 nM (sheet 'Samples'); n = 1
CLK1 = test system: CLK1; set-up: species or system human, MV4-11 + K-562 + COLO205 + SK-N-BE2 + OVCAR-8; conditions: read-out: apparent Kd; compound concentrations:100 nM and 1000 nM (sheet 'Samples'); n = 1
CLK4 = test system: CLK4; set-up: species or system human, MV4-11 + K-562 + COLO205 + SK-N-BE2 + OVCAR-8; conditions: read-out: apparent Kd; compound concentrations:100 nM and 1000 nM (sheet 'Samples'); n = 1
PTK6 = test system: PTK6; set-up: species or system human, MV4-11 + K-562 + COLO205 + SK-N-BE2 + OVCAR-8; conditions: read-out: apparent Kd; compound concentrations: 100 nM and 1000 nM (sheet 'Samples'), CATDS: 2.9493928233546299E-2; n = 1
[1] = compound concentrations:100 nM and 1000 nM (sheet 'Samples')

Sequence of Q6ZSR9 (Q6ZSR9 whole entry, looked up): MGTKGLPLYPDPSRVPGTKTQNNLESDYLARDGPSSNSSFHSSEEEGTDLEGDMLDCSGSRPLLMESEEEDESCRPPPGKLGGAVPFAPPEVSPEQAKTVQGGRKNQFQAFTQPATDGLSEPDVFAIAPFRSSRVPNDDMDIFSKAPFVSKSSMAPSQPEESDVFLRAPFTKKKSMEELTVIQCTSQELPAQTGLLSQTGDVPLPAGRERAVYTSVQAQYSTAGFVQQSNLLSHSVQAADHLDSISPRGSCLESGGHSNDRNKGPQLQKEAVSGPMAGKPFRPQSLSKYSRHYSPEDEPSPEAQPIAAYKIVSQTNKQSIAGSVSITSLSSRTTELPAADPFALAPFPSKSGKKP

Cn1cc(-c2ccc3c(c2)CCN3C(=O)Cc2cc(F)cc(C(F)(F)F)c2)c2c(N)ncnc21 [GSK2635225A] showed a potency estimated from few doses (ABL1; CATDS: 0.14527180827686201) of 1130 nM and a potency estimated from few doses (ABL2; compound concentrations: 100 nM and 1000 nM (sheet 'Samples'), CATDS: 0.18446738219414099) of 647 nM.

Molecule CC(C)c1nc(-c2cccc(NS(=O)(=O)c3c(F)cccc3F)c2)c(-c2ccnc(Nc3ccc(N4CCOCC4)nc3)n2)s1.Cl [GSK1723980B] has a potency estimated from few doses (ABL1; CATDS: 2.44032415333994E-2) of 301 nM, a potency estimated from few doses (ABL2; compound concentrations: 100 nM and 1000 nM (sheet 'Samples'), CATDS: 5.9392404533495001E-2) of 61.3 nM and a potency estimated from few doses (BCR; CATDS: 2.01356126413582E-2) of 494 nM. The potency estimated from few doses (FYN; CATDS: 2.5454703773251201E-2) was 273 nM, the potency estimated from few doses (GAK; compound concentrations: 100 nM and 1000 nM (sheet 'Samples'), CATDS: 7.7994003352353694E-2) was 41.9 nM and the potency estimated from few doses (HCK; CATDS: 2.2853369268103E-2) was 353 nM. It also gave a potency estimated from few doses (LCK; CATDS: 3.2406283014168501E-2) of 166 nM, a potency estimated from few doses (RET; CATDS: 3.0852467961072601E-2) of 183 nM and a potency estimated from few doses (RIPK2; compound concentrations: 100 nM and 1000 nM (sheet 'Samples'), CATDS: 1.9945459179113199E-2) of 508 nM. For the same molecule, the potency estimated from few doses (RIPK3; CATDS: 1.9089551984729902E-2) was 580 nM, the potency estimated from few doses (TNK1; compound concentrations: 100 nM and 1000 nM (sheet 'Samples'), CATDS: 4.2309935228441099E-2) was 104 nM and the potency estimated from few doses (YES1; CATDS: 2.9075172405301501E-2) was 206 nM.

N#Cc1cnc2cc(-c3cnc(CNCCN4CCOCC4)s3)ccc2c1Nc1ccc(Oc2ccccc2)cc1 [GW664114X] was tested, and the potency estimated from few doses (ABL1; CATDS: 4.8325821133258902E-2) was 1130 nM, the potency estimated from few doses (FYN; CATDS: 5.3110051753070202E-2) was 831 nM and the potency estimated from few doses (HCK; CATDS: 0.211931822213385) was 69.1 nM. The potency estimated from few doses (LCK; CATDS: 5.7694634687651798E-2) was 657 nM and the potency estimated from few doses (YES1; CATDS: 7.4593421105350805E-2) was 361 nM.

For CC(=O)N1CCN(c2ccc(Nc3nccc(-c4sc(C(C)C)nc4-c4cccc(NS(=O)(=O)c5ccccc5)c4)n3)cn2)CC1 [GSK1645872A], the potency estimated from few doses (ABL1; CATDS: 2.9890665121479899E-2) was 746 nM, the potency estimated from few doses (ABL2; compound concentrations: 100 nM and 1000 nM (sheet 'Samples'), CATDS: 6.8030281480511795E-2) was 166 nM and the potency estimated from few doses (BCR; CATDS: 2.6881466096611999E-2) was 991 nM. It also gave a potency estimated from few doses (GAK; compound concentrations: 100 nM and 1000 nM (sheet 'Samples'), CATDS: 3.3630312969228401E-2) of 566 nM, a potency estimated from few doses (LCK; CATDS: 2.6338913401390801E-2) of 1050 nM and a potency estimated from few doses (RIPK2; compound concentrations: 100 nM and 1000 nM (sheet 'Samples'), CATDS: 3.4620572917050799E-2) of 532 nM. The potency estimated from few doses (RIPK3; CATDS: 4.0939196436341502E-2) was 381 nM, the potency estimated from few doses (TNK1; compound concentrations: 100 nM and 1000 nM (sheet 'Samples'), CATDS: 4.1915160463804002E-2) was 364 nM and the potency estimated from few doses (YES1; CATDS: 4.4721674656853803E-2) was 324 nM.

Work on COc1cc2ncn(-c3cc(OCc4cccs4)c(C(N)=O)s3)c2cc1OC [GSK312948A] yielded a potency estimated from few doses (Q6ZSR9) of 2250 nM.

In the case of CNc1nccc(-c2c(-c3ccc(F)cc3)ncn2C2CCN(C)CC2)n1 [SB-222903], the potency estimated from few doses (ABL2; [1]) is reported as 389 nM, the potency estimated from few doses (CLK1) is reported as 808 nM and the potency estimated from few doses (RIPK2; [1]) is reported as 433 nM.

Work on COc1cc2ncn(-c3cc(OCCCc4ccccc4)c(C(N)=O)s3)c2cc1OC [GSK205189A] yielded a potency estimated from few doses (ABL2; [1]) of 956 nM, a potency estimated from few doses (CLK1) of 105 nM and a potency estimated from few doses (CLK4) of 1340 nM. It also gave a potency estimated from few doses (GAK; [1]) of 663 nM, a potency estimated from few doses (Q6ZSR9) of 1480 nM and a potency estimated from few doses (TNK1; [1]) of 42.3 nM.

For Nc1ncc(-c2cn[nH]c2)c2scc(-c3ccc4c(c3)CCN4C(=O)Cc3ccccc3)c12 [GSK2593067A], the potency estimated from few doses (ABL1; CATDS: 6.1234065339549101E-2) was 1560 nM, the potency estimated from few doses (LCK; CATDS: 7.5344179504310702E-2) was 841 nM and the potency estimated from few doses (RIPK2; compound concentrations: 100 nM and 1000 nM (sheet 'Samples'), CATDS: 7.5110526663463406E-2) was 848 nM.

With CS(=O)(=O)Cc1ccc(Nc2nccc(-c3c(-c4cccc(NC(=O)c5c(F)cccc5F)c4)nn4ccccc34)n2)cc1 [GSK323543A] the potency estimated from few doses (ABL2; compound concentrations: 100 nM and 1000 nM (sheet 'Samples'), CATDS: 7.35852808685315E-2) was 971 nM, the potency estimated from few doses (HCK; CATDS: 9.4870937315331097E-2) was 576 nM and the potency estimated from few doses (LCK; CATDS: 7.3424400867348402E-2) was 976 nM. It also gave a potency estimated from few doses (RET; CATDS: 0.14439255275757601) of 289 nM, a potency estimated from few doses (RIPK3; CATDS: 7.2905332862385097E-2) of 992 nM and a potency estimated from few doses (TNK1; compound concentrations: 100 nM and 1000 nM (sheet 'Samples'), CATDS: 0.144635692896082) of 288 nM. It also gave a potency estimated from few doses (YES1; CATDS: 0.11796638249333601) of 395 nM.

For Cc1ccc(O)cc1Nc1ccnc2ccc(C(C)(C)C)cc12 [GW856805X], the potency estimated from few doses (ABL1; CATDS: 2.7380804690978401E-2) was 1400 nM, the potency estimated from few doses (ABL2; compound concentrations: 100 nM and 1000 nM (sheet 'Samples'), CATDS: 3.3299960088100697E-2) was 317 nM and the potency estimated from few doses (BCR; CATDS: 4.5684736172067801E-2) was 79.1 nM. The potency estimated from few doses (FYN; CATDS: 4.6328072424656697E-2) was 75.5 nM, the potency estimated from few doses (GAK; compound concentrations: 100 nM and 1000 nM (sheet 'Samples'), CATDS: 4.7417196878279499E-2) was 70 nM and the potency estimated from few doses (PTK6) was 718 nM. It also gave a potency estimated from few doses (RET; CATDS: 4.15605904174959E-2) of 111 nM, a potency estimated from few doses (RIPK2; compound concentrations: 100 nM and 1000 nM (sheet 'Samples'), CATDS: 0.10546216310876699) of 11.1 nM and a potency estimated from few doses (RIPK3; CATDS: 3.0648006837875299E-2) of 540 nM.
